Experimental findings from PubChem BioAssay AID504652 (National Center for Advancing Translational Sciences (NCATS), 2011) are described below.

“And” between values parts separate entries of the source, which are not always exact repeats. Equal entries are not always repeated. The campaign covered roughly 360,000 compounds. About 11,000 (3.1%) were called active. The sample holds actives, similar compounds and a random draw of the others, so the mix is not that of the screen. No stated cut-off is given here; in the data, active means activity change below about -30%; inactive means the rest. Some compounds were tested as several samples or in several runs, with calls that do not always agree.
On the % scale 0 is the no-effect control and ±100 the full control effect.

D(1A) dopamine receptor (Homo sapiens), sequence (P21728 whole entry, looked up): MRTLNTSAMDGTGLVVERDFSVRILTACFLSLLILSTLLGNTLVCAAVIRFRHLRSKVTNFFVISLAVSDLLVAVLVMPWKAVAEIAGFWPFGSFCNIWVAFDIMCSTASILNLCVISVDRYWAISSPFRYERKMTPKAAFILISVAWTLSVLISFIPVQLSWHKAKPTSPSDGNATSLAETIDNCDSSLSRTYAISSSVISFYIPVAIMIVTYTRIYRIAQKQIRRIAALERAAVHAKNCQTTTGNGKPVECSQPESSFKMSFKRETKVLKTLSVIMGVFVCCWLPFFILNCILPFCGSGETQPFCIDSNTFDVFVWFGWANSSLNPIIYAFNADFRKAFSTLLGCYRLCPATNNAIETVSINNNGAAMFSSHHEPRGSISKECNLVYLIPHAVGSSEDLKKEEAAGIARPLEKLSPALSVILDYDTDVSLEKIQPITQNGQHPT

The target in this assay is D(1A) dopamine receptor (Homo sapiens) (UniProt P21728). Put plainly: Antagonist of Human D 1 Dopamine Receptor: qHTS. The conditions noted are these: HEK293 TREx D1 cells, calcium flux, dopamine EC80; at 10 µM; stronger effect = lower value. The essentials:
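Inducible Hek293 Trex D1 cells (tetracycline, overnight, 30 C). Calcium dye 30–90 min RT. Antagonist mode: EC80 dopamine added after 180 s compound read.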
(In general: In qHTS, concentration-response curves come from the screen itself.)
For the molecule `C#CCOCCOCCOCCNc1nc(N2CCN(C(=O)[C@H](C(C)C)n3cc(CCO)nn3)CC2)nc(N2CCN(C(=O)[C@H](C(C)C)n3cc(CCO)nn3)CC2)n1`, the activity change, negative = inhibition is 7.62% (inactive).
With `CCN(CC(=O)Nc1ccc(S(=O)(=O)N2CCCC2)cc1)CC(=O)Nc1cccc(OC)c1`, the activity change, negative = inhibition was -18.1% (inactive).
Turning to `CC(C)c1ccc(OCC(=O)N(Cc2ccc(N(C)C)cc2)C2CCS(=O)(=O)C2)cc1` (centres undefined), the activity change, negative = inhibition is 12% (inactive).
As for `N#CCC(=O)N/N=C/c1cn(Cc2ccc3ccccc3c2)c2ccccc12`, the activity change, negative = inhibition is 16.1% (inactive).
`COC(=O)c1sccc1NC(=S)Nc1ccc(C)cc1`: the activity change, negative = inhibition is -32.4% (active).
To `COc1c(Cl)cc(C(=O)N(Cc2ccccc2F)C2CCS(=O)(=O)C2)cc1Cl` (centres undefined) belongs -0.91% (inactive); to `CC(C)c1ccc(NC(=O)c2cc(S(=O)(=O)N3CCc4ccccc4C3)ccc2F)cc1`, 3.76% (inactive).
For the molecule `O=C(CSc1ncc(CO)n1Cc1ccc(F)cc1)NCc1ccco1`, the activity change, negative = inhibition was -2.59% (inactive).
Regarding `Cc1ccc(CCNC(=O)Cn2c(-c3cccs3)cc3cc(F)ccc32)cc1`, the activity change, negative = inhibition was -40.1% (active).
For the molecule `CCOc1ccccc1CNCc1c(C(=O)O)c(C)n(Cc2ccc(C)cc2)c1C`, the activity change, negative = inhibition was 0.5% (inactive).
As to `CCCSc1ncc(Cl)c(C(=O)Nc2sc3c(c2C(=O)NCCOC)CCCC3)n1`, the activity change, negative = inhibition was 3.43% (inactive).
Take `COc1ccccc1NC(=O)Nc1nnc(Cc2ccc(F)cc2)s1`: the activity change, negative = inhibition was -35.5% (active).
As for `CCC(C(=O)OCC(=O)Nc1ccccc1-c1ccccc1)c1ccccc1` (centres undefined), the activity change, negative = inhibition was 5.02% (inactive).
Consider `CC(=O)[C@@]12O[C@@H]1C[C@H]1[C@@H]3CC[C@H]4C[C@@H](O)CC[C@]4(C)[C@H]3CC[C@@]12C`, for which the activity change, negative = inhibition was -34.5% (active).
Then `CCOC(=O)c1cc(-c2ccccc2)n(CCC(=O)Nc2ccccc2CC)c1C`, with -5.19% (inactive); and `N#C/C(=C\c1cccc(F)c1)c1nc(-c2cc3c(ccc4ccccc43)oc2=O)cs1`, with -2.97% (inactive).
`Cc1ccc(S(=O)(=O)NCCC(=O)OCC(=O)N(C)c2ccccc2)cc1`: the activity change, negative = inhibition was -1.79% (inactive).
To `O=C(c1ccc(C(F)(F)F)cc1)N1CCC(c2nc(-c3ccc(S(=O)(=O)N4CCCC4)cc3)no2)CC1` belongs -0.206% (inactive).
Consider `Cc1cc(Cl)ccc1NC(=O)Cc1ccc(NC(=O)N2CCCCc3ccccc32)cc1`, for which the activity change, negative = inhibition is -3.59% (inactive).
Consider `COc1ccc(N(CC(=O)NCCc2ccc(Cl)cc2)S(=O)(=O)c2c(C)nn(C)c2C)cc1`, for which the activity change, negative = inhibition was -19.7% (inactive).
In the case of `Fc1ccc(Cn2nnnc2C(c2cccs2)N2CCCCCC2)cc1` (centres undefined), the activity change, negative = inhibition is -36.7% (active).
`Cc1ccc2nc(NC(=O)C3CCN(S(=O)(=O)c4ccc5c(c4)oc(=O)n5C)CC3)sc2c1`: the activity change, negative = inhibition is -9.2% (inactive).
For `CCOc1cccc(NC(=O)c2ccc(F)c(S(=O)(=O)N(CC)c3cccc(C)c3)c2)c1`, the activity change, negative = inhibition is 16.1% (inactive).
As for `Cc1ccc(S(=O)(=O)c2nnn3c2nc(N2CCN(c4ccccn4)CC2)c2ccccc23)cc1`, the activity change, negative = inhibition was -20.2% (inactive).
In the case of `CC(=O)NCCn1c(SCC(=O)Nc2ccc(C)cc2)nc2ccccc2c1=O`, the activity change, negative = inhibition was 1.17% (inactive) and -18.8% (inactive).
In the case of `Cc1ccc(NC(=O)c2ccc3[nH]c(C)cc(=O)c3c2)c(C)c1`, the activity change, negative = inhibition was -2.41% (inactive).
To `Cc1nc2ccc(C(=O)N(C)CC3CCCN(CCc4ccc(Cl)cc4)C3)cc2[nH]1` (centres undefined) belongs -13.3% (inactive); to `O=C(NC1CCN(Cc2ccccc2)CC1)c1ccc(Cn2c(=O)c3ccccc3n(Cc3cccc(F)c3)c2=O)cc1`, 2.59% (inactive); to `Cc1nn(-c2ccccc2)c(-n2cccc2)c1C(=O)O`, -45.8% (active).
In the case of `O=C(NCCCN1CCOCC1)c1cc(-c2ccc(Cl)cc2)on1`, the activity change, negative = inhibition is 7.89% (inactive).
For the molecule `Cc1nnc(NC(=O)CSc2nc3c([nH]c4ccccc43)c(=O)n2-c2cccc(Cl)c2)s1`, the activity change, negative = inhibition was -3.1% (inactive).
With `COc1cccc(CNC(=O)CN2C(=O)CCc3cc(S(=O)(=O)N4CCOCC4)ccc32)c1`, the activity change, negative = inhibition was -4.09% (inactive).
Regarding `CCOc1ccccc1NC(=O)CN1CCN(S(=O)(=O)c2ccc(Br)cc2)CC1`, the activity change, negative = inhibition is 6.89% (inactive).
For the molecule `CCCCn1c(CNC(=O)C23CC4CC(CC(C4)C2)C3)nnc1SCC(=O)Nc1ccc(C)cc1`, the activity change, negative = inhibition was 1.21% (inactive).
Then `Cc1ccc(Nc2nnc(SC(C)C(=O)NC3CC3)s2)cc1` (centres undefined), with -6.59% (inactive).
To `Cc1ccccc1CNC(=O)C1CCCN(S(=O)(=O)N(C)c2ccc(F)cc2)C1` (centres undefined) belongs -10.3% (inactive).
Then `CCn1ccnc1CN(C)C(=O)c1cc(COc2ccc(Cl)cc2OC)on1`, with -3.88% (inactive).
With `CC(=O)O[C@H]1CC[C@@]2(C)[C@@H](CC[C@@H]3[C@@H]2CC[C@]2(C)[C@@H](C(C)(C)O)C[C@@H]32)C1`, the activity change, negative = inhibition is -15.9% (inactive).
In the case of `O=C(NCc1ccco1)c1cccn2c(=O)c3c4c(sc3nc12)CCCC4`, the activity change, negative = inhibition is -112% (active).
With `COc1ccc(Cl)cc1NC(=O)Cn1nc(-c2ccc(C)cc2)n(C)c1=S`, the activity change, negative = inhibition was -37.4% (active).
For `COc1ccc(CN(C)C(=O)Cc2ccsc2)c(OC)c1OC`, the activity change, negative = inhibition was -6.5% (inactive).
`CCCN(CCC)C(=O)Cn1c(=O)n(-c2ccc(Cl)cc2)c(=O)c2c3c(sc21)CCCCC3`: the activity change, negative = inhibition was 10.1% (inactive).
With `COc1cccc(CNC(=O)Cn2c(=O)c3cccn3c3ccc(F)cc32)c1OC`, the activity change, negative = inhibition is 4% (inactive).
On to `CN(C)CCCn1c(SCc2ccc(Cl)cc2)nnc1-c1ccncc1`, for which the activity change, negative = inhibition is 10.2% (inactive).
As for `COc1ccc(N=C2SC(C(=O)Nc3ccc(F)cc3)CC(=O)N2C)cc1` (centres undefined), the activity change, negative = inhibition was 5.67% (inactive).
As for `CN(C)c1ccc(NC(=O)CSc2nc(-c3ccco3)cc(C(F)(F)F)n2)cc1`, the activity change, negative = inhibition was -4.62% (inactive).
For `COc1cccc(NC(=O)CC2C(=O)NCCN2C(=S)Nc2ccc(F)cc2)c1` (centres undefined), the activity change, negative = inhibition was -8.91% (inactive).
Take `COc1ccc(C)cc1NC(=O)CCc1c(C)nn(-c2ccc(N3CCOCC3)nn2)c1C`: the activity change, negative = inhibition was -25.9% (inactive).
In the case of `O=C(Nn1cnnc1)c1ccc([N+](=O)[O-])cc1`, the activity change, negative = inhibition was -2.94% (inactive).
In the case of `CCc1ccccc1NC(=O)Cn1c(=O)n(-c2cccc(C)c2)c(=O)c2c1c1cc(OC)ccc1n2C`, the activity change, negative = inhibition was -1.63% (inactive).
Turning to `C/C=C/C(=O)OCc1csc(CC(=O)Nc2ccccc2C)n1`, the activity change, negative = inhibition is -6.19% (inactive).
Then `Cc1nc(NNC(=O)c2ccccc2)cc(-c2ccccc2)n1`, with -10.3% (inactive); and `COc1ccc(CNC(=O)c2ccc(NC(=O)N3CC4CCCN4c4ccccc43)cc2)cc1` (centres undefined), with 40.5% (inactive).
Turning to `CCOC(=O)c1ccccc1NC(=O)c1nn(-c2ccc(OC)c(Cl)c2)c(=O)c2c1c1ccccc1n2C`, the activity change, negative = inhibition was 5.56% (inactive).
In the case of `Cc1ccc(NC(=O)CCNC(=O)c2ccc([N+](=O)[O-])cc2)cc1S(=O)(=O)N1CCOCC1`, the activity change, negative = inhibition was 4.33% (inactive).
On to `Cc1ccccc1-c1n[nH]c(=S)n1/N=C/c1ccc(-c2ccccc2Br)o1`, for which the activity change, negative = inhibition was -0.652% (inactive).
To `CCOc1ccccc1NC(=O)Cn1c(=O)n(Cc2ccccc2)c(=O)c2c(C)c(C(=O)N(C)C)sc21` belongs -72.6% (active); to `CCOCCCNC(=O)c1c(NC(=O)Cc2coc3c(C)c(C)ccc23)sc2c1CCC2`, 11.9% (inactive).
Consider `CC(=O)N1CCCc2cc(S(=O)(=O)N3CCCC(C(=O)N4CCN(c5cccc(Cl)c5)CC4)C3)ccc21` (centres undefined), for which the activity change, negative = inhibition was -14.3% (inactive) and -32% (active).
Consider `O=C(Cc1c[nH]c2ccccc12)OCCOC(=O)Cc1c[nH]c2ccccc12`, for which the activity change, negative = inhibition is -32.2% (active).
As to `COc1cc2nc(SCC(=O)Nc3ccccc3F)n3nc(-c4ccccc4)nc3c2cc1OC`, the activity change, negative = inhibition was -6.83% (inactive).
With `CCOc1ccc(OCC)c(NS(=O)(=O)c2ccc3[nH]c(=O)ccc3c2)c1`, the activity change, negative = inhibition was -7.27% (inactive).
`Cc1c(NC(=O)C(C)(C)C)cccc1-c1nc2ccccc2s1`: the activity change, negative = inhibition is 0.443% (inactive).
Take `Oc1c(Cl)cc(Cl)c(Cl)c1Cc1c(O)c(Cl)cc(Cl)c1Cl`: the activity change, negative = inhibition was -41.7% (active).
As to `COc1ccc2[nH]c(C)c(CCN(Cc3cccs3)C(=S)Nc3ccccc3OC)c2c1`, the activity change, negative = inhibition is -1.49% (inactive).
For the molecule `Cc1ccc(-n2c(C)cc(/C=C(\C#N)C(=O)NCC3CCCO3)c2C)cc1` (centres undefined), the activity change, negative = inhibition is -101% (active).
In the case of `CCOC(=O)c1ccc(CSc2nnc3cc(C)c4ccccc4n23)cc1`, the activity change, negative = inhibition is 11.8% (inactive).
Then `CCCCNC(=O)c1onc(CSc2cccc(OC)c2)c1C(=O)O`, with -73.2% (active); and `COc1ccc(CS(=O)/C(Cl)=C(/Cl)C(=O)Nc2ccc(OC)nc2)cc1` (centres undefined), with -16.1% (inactive); and `CCN1CCCC1CNC(=O)c1cc2c(=O)n(C)c3ccccc3c2n1C` (centres undefined), with -10.7% (inactive).
For `Cc1ccc(CCNC(=O)C2CCN(c3nnc(-n4cccc4CNc4ccc(C)cc4)s3)CC2)cc1`, the activity change, negative = inhibition was -30% (active).
For `O=C(CSc1ncn[nH]1)Nc1ccnc2ccccc12`, the activity change, negative = inhibition is -18.5% (inactive).
Consider `CC(Oc1ccc(Cl)cc1Cl)C(=O)/C=C/N(C)C` (centres undefined), for which the activity change, negative = inhibition was -37.2% (active).
For the molecule `CCOC(=O)c1cccc(NC(=O)C(Cc2ccccc2)NS(=O)(=O)c2cccc3nsnc23)c1` (centres undefined), the activity change, negative = inhibition is -3.2% (inactive).
Then `Cc1ccc(-c2onc(C)c2C)cc1S(=O)(=O)Nc1ccccn1`, with -4.41% (inactive).
To `CCCCOC(=O)c1[nH]c(C)c(C(=O)OC)c1C` belongs -0.924% (inactive).
Turning to `Nc1c(C(=O)c2cccs2)sc2nsc(SCCN3CCCCC3)c12`, the activity change, negative = inhibition was -42.4% (active).
Turning to `COc1ccc(N2CCN(c3cc(C)nc4nncn34)CC2)cc1`, the activity change, negative = inhibition was -2.83% (inactive).
Take `COc1ccc(-c2cc(C(F)(F)F)n3nc(-c4ccccc4)cc3n2)cc1OC`: the activity change, negative = inhibition is 6.49% (inactive).
Consider `Cn1nnnc1SCC(=O)Nc1ccccc1C(=O)NC1CC1`, for which the activity change, negative = inhibition was -31.5% (active).
On to `Cc1ccc2oc(=O)c3cnn(CC(=O)N4CCN(c5cccc(Cl)c5)CC4)c3c2c1`, for which the activity change, negative = inhibition was 4.75% (inactive).
Consider `Cc1[nH]n(C)c(=O)c1N=Nc1ccc(S(C)(=O)=O)cc1`, for which the activity change, negative = inhibition is -33.8% (active).
In the case of `COc1ccccc1CNC(=O)CS(=O)(=O)c1cccc2nsnc12`, the activity change, negative = inhibition is 13.8% (inactive).
Consider `Cc1ccc(C(=O)CC2(O)C(=O)N(CCc3ccccc3)c3ccc(Br)cc32)cc1` (centres undefined), for which the activity change, negative = inhibition is 12.6% (inactive).
